AHR act = AHR activators, primary screen, cell-based, luminescence, luciferase reporter, human; Aryl hydrocarbon receptor (Homo sapiens), P35869; AHR-responsive luciferase reporter cells; activation, % at 5 µM; 320,000 tested, 2.5% active; AID 2796, 2010; in the data active means activation above about 47%;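 further: 0% = vehicle wells and 100% = reference agonist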
Mot1-301 SUMO = yeast Mot1-301 growth rescue at high temperature, primary screen, SUMOylation pathway inhibitor project, S. cerevisiae, ATP luminescence, 38.5C | S. cerevisiae Mot1-301 growth rescue; percent above DMSO median, 100 means doubled | growth rescue, % at 18.8 µM | 320,000 tested, 1% active | AID 2716, 2010;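 active means every valid replicate shows activation above 250% relative to neutral control wells; inactive means the rest, any valid replicate at or below 250%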;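 further: OY570 slx delta 5 strain wells were the positive control but not used for scaling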
NTR1 ag = agonists of human NTR1, primary screen, imaging, U2OS cells, beta-arrestin-GFP, high content | Neurotensin receptor type 1 (Homo sapiens), P30989 | NTR1-U2OS beta-arrestin-GFP spot imaging, agonist mode | activation, % at 20 µM | 330,000 tested, 0.17% active | AID 493036, 2011;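 active means activation at or above 40% of the spot to cytoplasm intensity ratio, with at least 20 cells analyzed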;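 further: 0% = DMSO without peptide and 100% = 100 nM NTR1 peptide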
Target sequence (P30989 whole entry, looked up): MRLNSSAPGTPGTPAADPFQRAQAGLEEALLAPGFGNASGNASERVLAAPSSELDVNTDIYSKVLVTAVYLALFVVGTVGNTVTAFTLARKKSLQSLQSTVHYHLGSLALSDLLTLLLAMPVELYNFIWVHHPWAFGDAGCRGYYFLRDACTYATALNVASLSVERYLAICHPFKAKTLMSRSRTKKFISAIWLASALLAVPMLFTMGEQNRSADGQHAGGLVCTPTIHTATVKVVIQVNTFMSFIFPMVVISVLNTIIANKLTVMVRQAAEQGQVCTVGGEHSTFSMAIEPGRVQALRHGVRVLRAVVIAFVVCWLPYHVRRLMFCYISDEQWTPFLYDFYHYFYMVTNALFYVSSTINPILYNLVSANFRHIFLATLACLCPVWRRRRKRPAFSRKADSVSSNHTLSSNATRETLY
GRIN3A LBD mod = binders of NR3A ligand-binding domain, primary screen, biophysical, differential scanning fluorimetry, uHTS | NR3A LBD differential scanning fluorimetry, Tm shift; 0% = protein alone, 100% = glycine-bound protein | Tm shift relative to glycine control, % at 25 µM | AID 1259313, 2017 | 340,000 tested, 2.5% active | Glutamate receptor ionotropic, NMDA 3A (GRIN3A) ligand-binding domain;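 active means melting temperature shift of at least 10% of the positive control shift, at one fixed dose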
H9c2 protect = cardioprotection against H2O2-induced cell death, primary screen, uHTS, H9c2 cells, ATPLite luminescence | H9c2 cardiomyocytes, H2O2 injury protection, 2 h | protection from H2O2 cell death, % at 20 µM | 360,000 tested, 0.63% active;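 active means compounds giving at least 50% protection of heart cells from peroxide-induced death in the single-dose screen, raw or plate-pattern-corrected value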;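 further: 0% = DMSO wells with peroxide and 100% = DMSO wells without peroxide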
AI-2 QS modul = Vibrio harveyi AI-2 quorum sensing modulators, primary screen, JMH597 strain, luminescence/OD600 ratio | AID 2094, 2009 | activity change, % at 7.5 µM | 300,000 tested, 0.4% active | Vibrio harveyi JMH597 AI-2 luminescence/OD600 ratio, 9 h; stronger effect = lower value; strain lacks LuxN and CqsS sensors; 0 = neutral-control median; in the data active means activity change below about -75%, passing the limit was not always enough;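 further: luminescence divided by OD600 gain over 9 h not by final OD600 alone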
Numbers without * were called inactive; ? = inconclusive; · = no result given. Most compounds without a hit are left out; they make up all but 6.2% or so of the library.

SMILES	AHR act	Mot1-301 SUMO	NTR1 ag	GRIN3A LBD mod	H9c2 protect	AI-2 QS modul
COc1ccc(C(=O)Nc2ccc(S(=O)(=O)N3CCOCC3)cc2)cc1[N+](=O)[O-]	-2.2	-12.1	2.9	34.7*	1.5	11.5
Cc1cc(C)cc(NC(=S)NCc2ccc3[nH]c4c(c3c2)CCCC4)c1	22.0	188.7	2.5	17.1*	-32.2	17.2
COc1cc(OC)cc(-c2sc3ccc(OC)cc3c2C#CCO)c1	49.2*	30.8	10.4	2.1	-7.0	·
CC(=O)n1cc([C@H]2C=C(C(=O)NCc3ccccc3)O[C@@H](OCc3ccc(CO)cc3)C2)c2ccccc21	65.4*	-7.7	2.8	-7.2	26.3	4.1
CCC(CC)n1[nH]c(=O)cc1N	-0.4	-2.1	-0.3	14.0*	-8.5	-0.6
Cc1ccc(-c2cc(C(=O)NCc3ccccn3)c3ccccc3n2)cc1C	56.0*	-26.0	3.4	-4.9	5.4	8.7
Cc1cc(C)c2sc(N)nc2c1	2.4	0.4	2.4	-1.2	-3.4	24.4
Cc1nnc(SCCC(=O)Nc2nc(-c3ccccc3)ns2)s1	66.8*	-8.2	1.6	2.2	3.0	19.6
CCNC(=O)C1CCCN(C(=O)Cc2cccs2)CC1 (stereo not given)	·	·	·	·	-5.4	·
COc1ccc2cc3cc(C(=O)Nc4ccc5c(c4)OCO5)oc3nc2c1	-2.9	-20.7	-1.4	25.9*	-10.4	-3.6
COc1ccc2[nH]c(=O)c(CNC3CCCCC3)cc2c1	1.2	-10.1	-0.9	0.1	56.6*	26.5
CSc1ccc(CN2CCC(C)(Oc3ccc(C(C)=O)cc3)C2)cc1 (stereo not given)	·	·	·	·	-0.3	·
O=c1cc(-c2ccccc2)nc2nc(-c3ccccc3)[nH]n12	73.7*	-16.0	-2.7	-23.5	-3.0	10.8
COc1ccc(/C=C2\Oc3cc(OCC(=O)N4CCC[C@H]4CO)ccc3C2=O)c(OC)c1	0.1	1.1	6.3	-1.8	7.6	24.5
C[C@H](CO)N1C[C@H](C)[C@@H](CN(C)C(=O)Nc2ccc3c(c2)OCO3)Oc2c(NC(=O)Nc3ccc(C(F)(F)F)cc3)cccc2C1=O	1.3	-10.1	12.3	21.2*	85.5*	·
COc1ccc(CCNC(=O)C/C(C)=N/NC(=O)C23CC4CC(CC(C4)C2)C3)cc1OC	3.5	-4.5	1.8	29.9*	17.5	14.7
Cc1cc2nc(-c3cccnc3SCC(=O)NC3CC3)[nH]c2cc1C	54.7*	-10.3	4.3	·	·	20.7
CC1(C(=O)O)CCN1C(=O)c1ccccc1F (stereo not given)	·	·	·	·	7.9	·
O=C(NNc1nc2cc3c(cc2s1)OCO3)c1ccc(F)cc1	59.9*	0.7	-0.8	-0.2	3.8	?
O=C(NCCc1ccccn1)c1c(-c2ccccc2)sc2ccccc12	12.4	47.1	0.6	-0.6	-10.0	·
Oc1ccc(C[C@H]2CNC(=S)N2CC2CCCN2C[C@H](Cc2ccccc2)N2C[C@H](Cc3ccc(O)cc3)N(CC3CCCCC3)C2=S)cc1 (stereo not given in full)	·	·	·	·	-12.5	·
COc1ccc(C#Cc2ccc3c(c2)O[C@@H](CN(C)C(=O)Nc2cccc(OC)c2)[C@H](C)CN([C@@H](C)CO)S3(=O)=O)cc1	·	·	·	·	11.0	·
CCOc1ccc(N(CC(=O)N2CCN(c3ccc(F)cc3)CC2)S(=O)(=O)c2c(C)noc2C)cc1	3.5	-24.9	0.4	1.4	-2.9	11.9
COc1ccccc1N(CC(=O)N/N=C/c1c(O)ccc2ccccc12)S(C)(=O)=O	25.4	19.5	2.7	-4.0	49.2	19.3
CCSc1nc(=S)cc(C)[nH]1	11.2	107.9	·	10.3*	-4.9	-1.5
SMILES	AHR act	Mot1-301 SUMO	NTR1 ag	GRIN3A LBD mod	H9c2 protect	AI-2 QS modul
CCc1nc2c(OCc3ccc4c(c3)OCO4)cccn2c1N(C=O)Cc1ccccc1	·	·	·	·	0.6	·
CC(=O)Cc1nsc(NC(=O)c2cn(-c3ccccc3)nc2-c2ccc(Br)cc2)n1	0.9	·	-6.9	31.4*	-10.4	10.3
Cc1cccc(-c2cc(=O)c(C(=O)O)cn2-c2ccc(F)cc2F)c1	2.5	2.8	-1.6	12.9*	16.1	36.6
CCc1nc2ccc(C(=O)Nc3ccc(NC(C)=O)cc3)cn2c1N(CCC(C)C)CCN(C)C	·	·	·	·	20.5	·
CC(=O)Nc1ccc(N=C(C2=C(O)c3ccccc3C2=O)c2ccccc2)cc1	64.0*	33.4	8.4	-1.2	10.7	1.4
O=C(/C=C/c1ccc(Br)o1)Nc1nnc(C2CC2)s1	66.0*	14.8	-0.2	·	·	34.5
Cc1cccc(-c2cc(C(=O)NCc3ccccn3)c3ccccc3n2)c1	16.9	-2.1	0.2	15.9*	37.1	16.3
CCOc1ccccc1NC(=O)c1cc(-c2ccccn2)nc2ccccc12	71.2*	-13.9	1.9	0.2	40.0	·
COc1ccc(-c2cc(-c3ccc(Br)cc3)nc3ncnn23)cc1OC	53.9*	29.8	0.9	-1.1	1.7	8.6
COc1cc2c(cc1OC)CN(C(=O)c1cc(S(=O)(=O)N3CCOCC3)c(Cl)cc1Cl)CC2	11.2	7.5	3.1	-1.3	-2.1	34.1
O=C(CSc1nc2ccccc2o1)Nc1nc(-c2ccccc2)cs1	32.0	16.5	3.4	12.1*	-1.2	-3.5
COc1ccc(N=Nc2c(C)n[nH]c2C)cc1	46.9	0.8	-1.2	-0.9	-1.3	11.9
COc1cccc(C2c3c(oc4ccccc4c3=O)C(=O)N2Cc2ccco2)c1 (stereo not given)	81.8*	143.0	2.5	0.3	14.3	24.1
COC(=O)c1ccc(OCCOc2ccccc2)cc1	-2.6	6.1	-0.2	2.3	-7.1	-75.7*
O=C(COc1ccc([N+](=O)[O-])cc1)NNC(=S)NC(=O)c1ccc(Br)cc1	5.9	-14.9	3.2	-2.1	11.9	-127.3*
OC(c1ccccc1)(c1ccccc1)c1nccc2ccccc12	·	·	·	-3.9	-13.9	·
CCOc1ccc(NC(=O)CCC(=O)NNC(=O)Nc2ccc(Cl)cc2)cc1	0.9	13.8	-0.9	11.8*	0.8	18.1
O=C(CC1Nc2ccccc2NC1=O)NCC1COc2ccccc2O1 (stereo not given)	5.1	-11.6	2.5	-0.4	3.5	13.9
COCC(=O)N1CCC(Oc2ccc(C(=O)NC(C)c3csc(C)n3)cc2)CC1 (stereo not given)	-1.0	183.9	-1.1	-0.2	6.4	7.2
Cc1ccccc1OCC(=O)OCC(=O)Nc1cc(S(=O)(=O)N2CCCCC2)ccc1Cl	-0.9	2.4	1.7	-4.7	0.0	12.0
CS(=O)(=O)c1ccccc1-c1nnc(NC(=O)c2cccc(N3C(=O)CCC3=O)c2)o1	-1.1	-13.1	0.0	1.2	0.5	40.4
COc1ccc(S(=O)(=O)N2CCCCCC2)cc1N(C)S(=O)(=O)c1ccccc1	-3.3	-6.7	0.5	12.2*	-3.8	11.7
